Experimental data published in PubChem BioAssay AID2685 (National Center for Advancing Translational Sciences (NCATS), 2010).
Screen size: about 320,000 compounds; about 2,100 (0.66%) were called active. About 53% were inconclusive and are not listed. The call rests on the fitted dose curve; in most records, active means well fitted inhibition curve with a large enough effect in the signal ratio, with a control signal flat (not every such curve was filed as active); inconclusive means small, poorly fitted or top-dose-only effect, or effect the other way, or a change in a side signal; inactive means flat fitted curve, though single readings scatter; the % refers to the signal ratio. What follows is part of a selection rich in actives, with near analogues and random picks from the rest.

test: qHTS Assay for Lipid Storage Modulators in Drosophila S3 Cells; conditions: BODIPY lipid droplet fluorescence, 18-24 h, cells fed with added oleic acid; cell number change: measured here: cell count max response; series mostly up to 46.1 µM; lipid storage change, negative = inhibition: at the top concentration;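 on cell number change: cells counted by Cell Tracker Red CMTPX staining in the red channel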; on lipid storage change, negative = inhibition: on the % scale 0 is the no-effect control and ±100 the full control effect
Method in brief: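 Drosophila S3 cells loaded with oleic acid (400 uM, as added) and compounds at several concentrations; lipid droplets imaged by 488-nm laser-scanning cytometry, 500–530 nm intensity and object ratio to cell channel. Percent activity normalized to 20 uM Triacsin C.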
Potency means the concentration at half of the fitted maximal effect.

Row | SMILES | lipid storage change, negative = inhibition | cell number change [%] | outcome | Potency
1 | O=C1c2cccc3cccc(c23)C(=O)N1c1cccnc1 | -3.65% (inactive) | -10.8 |  | 
2 | CCOC(=O)C(NC(C)=O)(Nc1cccc(F)c1)C(F)(F)F (stereo unspecified) |  | -1.43 |  | 4.11 µM (active)
3 | CCCCNC(=O)C1CCN(S(=O)(=O)c2c(C)noc2/C=C\c2ccc(OC)cc2)CC1 | -15.3% [at 9.22 µM] (inactive) | 0.864 |  | 
4 | CCc1nc2oc3ccccc3c(=O)c2c(=O)n1CCOC | -1.96% [at 9.22 µM] (inactive) | 14.4 |  | 
5 | COc1ccc(CN2C(=O)c3cccnc3C2=O)cc1S(=O)(=O)NC(C)C |  |  | inactive | 
6 | Cn1c(Cn2c(=O)sc3ccccc32)nnc1SCC(=O)N1CCOCC1 | -0.98% (inactive) | 7.25 |  | 
7 | O=C(CCN1CCCC1)Nc1cccc(Br)c1 | 8.6% (inactive) | -0.144 |  | 
8 | CCc1ccc(-n2cnc3cc(C(=O)NCC(OC)OC)ccc32)cc1 | 1% (inactive) | 2.84 |  | 
9 | CCOC(=O)C1=C(COC(=O)Cc2ccc(Cl)cc2)NC(=O)NC1C (stereo unspecified) | 19.6% (inactive) | 5.22 |  | 
10 | CCC(C)Oc1nc2c(c(=O)n(C)c(=O)n2C)n1C (stereo unspecified) |  | 14.8 | inactive | 
11 | Cc1ccc2c(CC(=O)NCc3cccs3)coc2c1 | 26.1% (inactive) | 20.1 |  | 
12 | Cc1cc(C(=O)N/N=C/c2ccc(-c3cccc(Cl)c3Cl)o2)n[nH]1 | 2.75% (inactive) | -7.33 |  | 
13 | Cc1cc2c(cc(C(=O)OC(C(=O)NC3CCCCC3)C(C)C)n2C)o1 (stereo unspecified) |  | -21.3 |  | 1.46 µM (active)
14 | COC(=O)C(NC(=O)c1ccccc1C)(Nc1ncc(S(=O)(=O)c2ccc([N+](=O)[O-])cc2)s1)C(F)(F)F (stereo unspecified) | -0.188% (inactive) | -2.46 |  | 
15 | O=C(NCCc1ccc(Cl)cc1)c1ccc(CS(=O)Cc2ccc(Cl)cc2)o1 (stereo unspecified) |  |  | inactive | 
16 | CCN1C(=O)[C@H]2[C@@H](c3ccc(-c4ccc5c(c4)OCO5)cc3)N3CCC[C@@]3(C(=O)OC)[C@H]2C1=O | 13.4% (inactive) | -27.4 |  | 
17 | Cc1nc2c(-c3ccccc3)cnn2c(N2CCOCC2)c1C |  | -16.7 |  | 2.91 µM (active)
18 | Cc1ccc(CNC(=O)Cc2nc3nc(C)cc(C)n3n2)cc1 | -1.12% (inactive) | 1.61 |  | 
19 | Cc1ccc(NC(=O)CCSCCC(=O)Nc2ccc(C)c(C)c2)cc1C | 1.97% (inactive) | -13.5 |  | 
20 | Cn1c(=O)[nH]c(=O)c2c1nc(Br)n2C/C=N/NC(N)=S |  | -9.55 | inactive | 
21 | Cc1ccc(C2=NNC(C(O)C(O)C(O)C(C)O)S2)cc1 (stereo unspecified) |  |  | inactive | 
22 | Cn1nnnc1SCC(=O)Nc1ccc(Cl)c(S(=O)(=O)N2CCOCC2)c1 | -1.86% (inactive) | 21.3 |  | 
23 | Brc1ccccc1CN1CCC(N2CCCCC2)CC1 |  | -5.87 | inactive | 

Row | SMILES | lipid storage change, negative = inhibition | cell number change [%] | outcome | Potency
24 | CCC(=O)Nc1ccc(S(=O)(=O)c2ccc(NC(=O)CC)cc2)cc1 |  | 0.0647 |  | 10.3 µM (active)
25 | CC(C(=O)Nc1ccc2c(c1)OCCO2)N(C)Cc1c(F)cccc1Cl (stereo unspecified) | 4.33% (inactive) |  |  | 
26 | CCOC(=O)CN1C(=O)SC(Nc2ccc(C)cc2)C1=O (stereo unspecified) | 1.4% (inactive) | 0.723 |  | 
27 | CCCCC(O)(CCCC)C(=O)NN(C(=O)OC)c1ccccc1 | 8.53% (inactive) | 0.36 |  | 
28 | Cc1ccc(C)c(/C=C2\CCn3c2nc2cc(C(=O)O)ccc2c3=O)c1 | -0.517% (inactive) | 6.53 |  | 
29 | CCOC(=O)c1sc2nc(C)nc(SCC(=O)NC(C)CCc3ccccc3)c2c1C (stereo unspecified) |  |  | inactive | 
30 | CCN(CC(=O)Nc1ccc(NC(C)=O)cc1)C(=O)CSc1ncnc2sc(C)c(C)c12 |  |  | inactive | 
31 | COc1ccc(NC(=O)c2nc(SC)ncc2Cl)cc1 |  |  | inactive | 
32 | O=C(OCC(=O)N1CCCC1)c1c(Cl)ccc(Cl)c1Cl |  | 9.01 |  | 2.91 µM (active)
33 | COc1ccc([C@@H]2[C@@H]3C(=O)N(C(C)(C)C)C(=O)[C@@H]3[C@]3(CC(C)C)C(=O)N(c4ccc(C(F)(F)F)cc4)C(=O)N23)cc1 |  | 18.1 |  | 20.6 µM (active)
34 | Cc1cc(Br)cc(C)c1NC(=O)c1ccc(C#N)cc1F | -22.4% (inactive) | 3.82 |  | 
35 | O=C1c2ccccc2C(=O)N1c1cccnc1 |  | -5.37 |  | 25.9 µM (active)
36 | O=C(NCCc1ccccc1)C1CCN(C(=O)Nc2ccccc2)CC1 | 16.6% (inactive) | -33.1 |  | 
37 | N#C/C(=C\c1ccccc1)C(=O)NC1CC1 | 20% (inactive) |  |  | 
38 | CNC(=O)/C(C#N)=C/c1c(N2CCCCCC2)nc2ccccn2c1=O | 8.81% (inactive) | 0.926 |  | 
39 | COc1ccc(-c2[nH]ncc2/C=N/NC(=O)c2ccc(Br)cc2)c(OC)c1 | 15.5% (inactive) | 3.28 |  | 
40 | CS(=O)(=O)Nc1ccc(C(=O)NC2CCCC2)cc1 |  | -0.712 |  | 2.91 µM (active)
41 | COc1ccc(N2CCN(C(=O)C3CCN(S(=O)(=O)c4ccc5c(c4)oc(=O)n5C)CC3)CC2)cc1 |  |  | inactive | 
42 | CCc1cccc(NC(=O)c2sc3nc4n(c(=O)c3c2C)CCC4)c1 |  | -22.1 |  | 5.8 µM (active)
43 | COc1ccc(-c2nnc(SCC(=O)O)n2Cc2ccccc2)cc1 | -23% (inactive) | 16.6 |  | 
44 | O=C(Nc1ccccc1F)C(=O)c1cn(CC(=O)N2CCCCC2)c2ccccc12 | 8.05% (inactive) | -5.77 |  | 
45 | O=C(/C=C/c1cccc([N+](=O)[O-])c1)N1CCN(C(=O)c2ccco2)CC1 | 13.1% (inactive) | 23.6 |  | 
